The full data set covers some 8,800 targets. This sample favours those with a hit. About 0.5% of all pairs of compound and target were hits. A number with no mark means an inactive call.
Assays:
Assay in all cases: log2 fold change, soluble protein after heating vs DMSO (PISA); higher = thermal stabilisation; K562 lysate, 10 uM; active = over 0.2 and 3.5 SD of the protein, either way, in both replicates (recomputed)
ibrutinib = compound: C=CC(=O)N1CCC[C@@H](n2nc(-c3ccc(Oc4ccccc4)cc3)c3c(N)ncnc32)C1 [ibrutinib]
How it was run: (§1)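 K562 pellets were dounce-homogenised in PBS pH 7.4 with 1 mM MgCl2, and the crude extract at 1 mg/mL protein was treated with 10 μM compound for 30 min. Aliquots were heated for 3 min across 48°C-58°C, pooled, and brought to 0.5% NP-40 at 4°C; soluble protein was the supernatant after 21,000xg for 90 min. Soluble protein was quantified by TMTpro 16plex LC-MS/MS with channel sums equalised, and reported as log2 fold change in thermal stability against DMSO controls, with values from duplicates.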

[1] = compound: CC(=O)c1cnc2ccc(-c3cc(Cl)c(O)c(Cl)c3)nc2c1N[C@H]1CC[C@H](CN(C)C)CC1
How it was run: as §1

ralimetinib = compound: CC(C)(C)Cn1c(N)nc2ccc(-c3[nH]c(C(C)(C)C)nc3-c3ccc(F)cc3)nc21 [ralimetinib]
How it was run: as §1

[2] = compound: CC(C)(O)CC(=O)NCCn1ccc2ncnc(Nc3ccc(Oc4cccc(C(F)(F)F)c4)c(Cl)c3)c21
How it was run: as §1

[3] = compound: CC(C)C1=C2N=C(C=C(N2N=C1)NCC3=CC=CC=C3)NCCCCCCN
How it was run: as §1

[4] = compound: CC1=C(C(CC(=O)N1)C2=CC=C(C=C2)C(F)(F)F)C(=O)NC3=C(C=C4C(=C3)C=NN4)F
How it was run: as §1

[5] = compound: CC1=C(C2=C(C=C1)C(=O)C3=CC=CC=C3N2CCCN)C
How it was run: as §1

[6] = compound: CC1=C(C=C(C=C1)NC(=O)C2=CC(=CC=C2)C(C)(C)C#N)NC3=CC4=C(C=C3)N=CN(C4=O)C
How it was run: as §1

[7] = compound: CC1=C(C=C(C=C1)NC(=O)C2=CC(=CC=C2)N(C)C)NC(=O)C3=CC=C(C=C3)O
How it was run: as §1

[8] = compound: CC1=CC=C(C=C1)SC2=C3C=C(SC3=CN=C2)C(=O)N
How it was run: as §1

vemurafenib = compound: CCCS(=O)(=O)Nc1ccc(F)c(C(=O)c2c[nH]c3ncc(-c4ccc(Cl)cc4)cc23)c1F [vemurafenib]
How it was run: as §1

[9] = compound: CCCS(=O)(=O)Nc1ccc(F)c(C(=O)c2c[nH]c3ncc(Cl)cc23)c1F
How it was run: as §1

barasertib = compound: CCN(CCCOc1ccc2c(Nc3cc(CC(=O)Nc4cccc(F)c4)[nH]n3)ncnc2c1)CCOP(=O)(O)O [barasertib]
How it was run: as §1

[10] = compound: CC[C@@H]1C(=O)N(C)c2cnc(Nc3ccc(C(=O)NC4CCN(C)CC4)cc3OC)nc2N1C1CCCC1
How it was run: as §1

volasertib = compound: CC[C@@H]1C(=O)N(C)c2cnc(Nc3ccc(C(=O)N[C@H]4CC[C@H](N5CCN(CC6CC6)CC5)CC4)cc3OC)nc2N1C(C)C [volasertib]
How it was run: as §1

[11] = compound: CCn1c(C(=O)N(C2CC2)C2CC2)cc2c3c(ncn3C)c(Nc3cc(C)n(C)n3)nc21
How it was run: as §1

[12] = compound: CCn1cc(-c2ccnc3[nH]c(-c4cccc(CN(C)C)c4)cc23)c(-c2ccc(NC(=O)N(C)C)cc2)n1
How it was run: as §1

[13] = compound: CN1CCC(CNc2ccc3ncc(-c4cccc(OC(F)(F)F)c4)n3n2)CC1
How it was run: as §1

saracatinib = compound: CN1CCN(CCOc2cc(OC3CCOCC3)c3c(Nc4c(Cl)ccc5c4OCO5)ncnc3c2)CC1 [saracatinib]
How it was run: as §1

sotrastaurin = compound: CN1CCN(c2nc(C3=C(c4c[nH]c5ccccc45)C(=O)NC3=O)c3ccccc3n2)CC1 [sotrastaurin]
How it was run: as §1

Chain of UniProt Q9NVU0 (Q9NVU0 whole entry, looked up): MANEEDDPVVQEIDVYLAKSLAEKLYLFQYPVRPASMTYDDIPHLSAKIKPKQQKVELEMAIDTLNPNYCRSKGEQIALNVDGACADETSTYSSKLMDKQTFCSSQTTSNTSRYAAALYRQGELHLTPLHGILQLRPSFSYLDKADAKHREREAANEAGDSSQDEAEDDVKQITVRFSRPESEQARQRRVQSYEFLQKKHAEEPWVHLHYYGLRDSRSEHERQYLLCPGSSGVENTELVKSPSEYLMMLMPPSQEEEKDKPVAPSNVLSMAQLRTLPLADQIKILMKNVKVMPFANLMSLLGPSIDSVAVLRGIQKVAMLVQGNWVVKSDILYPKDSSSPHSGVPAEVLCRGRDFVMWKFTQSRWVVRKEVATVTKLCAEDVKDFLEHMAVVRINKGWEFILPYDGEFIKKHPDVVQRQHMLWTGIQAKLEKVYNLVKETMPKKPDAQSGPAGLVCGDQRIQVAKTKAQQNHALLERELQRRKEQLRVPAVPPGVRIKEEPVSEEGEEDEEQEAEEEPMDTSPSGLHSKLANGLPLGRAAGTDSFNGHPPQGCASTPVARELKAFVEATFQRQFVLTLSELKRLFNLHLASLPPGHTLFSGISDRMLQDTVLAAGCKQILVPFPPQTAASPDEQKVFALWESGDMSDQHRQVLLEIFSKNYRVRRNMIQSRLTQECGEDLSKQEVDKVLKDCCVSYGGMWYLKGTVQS
Chain of UniProt Q14289 (Q14289 whole entry, looked up): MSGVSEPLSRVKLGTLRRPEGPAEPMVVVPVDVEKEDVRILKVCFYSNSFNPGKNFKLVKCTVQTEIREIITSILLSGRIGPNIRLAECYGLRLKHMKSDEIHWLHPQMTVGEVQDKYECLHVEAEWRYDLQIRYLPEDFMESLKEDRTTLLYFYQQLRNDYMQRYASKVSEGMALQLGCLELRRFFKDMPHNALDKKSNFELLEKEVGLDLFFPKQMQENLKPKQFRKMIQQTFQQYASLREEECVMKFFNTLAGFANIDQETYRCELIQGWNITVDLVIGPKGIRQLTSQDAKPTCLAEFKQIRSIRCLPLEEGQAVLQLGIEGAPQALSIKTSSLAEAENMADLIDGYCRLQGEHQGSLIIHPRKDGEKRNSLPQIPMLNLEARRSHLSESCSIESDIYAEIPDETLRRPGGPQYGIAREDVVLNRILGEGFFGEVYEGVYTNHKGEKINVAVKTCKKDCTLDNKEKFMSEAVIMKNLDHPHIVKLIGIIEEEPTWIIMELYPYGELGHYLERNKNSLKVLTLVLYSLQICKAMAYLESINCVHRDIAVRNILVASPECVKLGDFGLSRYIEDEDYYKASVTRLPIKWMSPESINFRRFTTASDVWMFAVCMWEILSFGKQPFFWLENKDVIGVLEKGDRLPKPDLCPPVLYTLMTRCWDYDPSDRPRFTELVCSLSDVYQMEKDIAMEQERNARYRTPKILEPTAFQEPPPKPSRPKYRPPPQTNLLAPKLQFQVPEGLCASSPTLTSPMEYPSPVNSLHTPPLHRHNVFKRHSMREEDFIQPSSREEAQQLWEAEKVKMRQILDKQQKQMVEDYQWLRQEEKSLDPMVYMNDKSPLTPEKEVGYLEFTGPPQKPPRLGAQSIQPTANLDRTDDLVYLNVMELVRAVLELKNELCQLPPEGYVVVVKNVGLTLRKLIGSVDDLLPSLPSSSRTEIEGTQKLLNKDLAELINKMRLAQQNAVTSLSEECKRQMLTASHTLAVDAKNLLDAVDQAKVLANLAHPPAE
Chain of UniProt O43741 (O43741 whole entry, looked up): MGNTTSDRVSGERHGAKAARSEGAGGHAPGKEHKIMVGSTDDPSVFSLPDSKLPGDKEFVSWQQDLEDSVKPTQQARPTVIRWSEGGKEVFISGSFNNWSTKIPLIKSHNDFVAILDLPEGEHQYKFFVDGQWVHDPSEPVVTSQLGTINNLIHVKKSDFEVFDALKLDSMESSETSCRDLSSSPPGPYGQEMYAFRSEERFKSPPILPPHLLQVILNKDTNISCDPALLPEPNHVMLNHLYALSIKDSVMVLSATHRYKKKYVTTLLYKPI
Chain of UniProt Q16875 (Q16875 whole entry, looked up): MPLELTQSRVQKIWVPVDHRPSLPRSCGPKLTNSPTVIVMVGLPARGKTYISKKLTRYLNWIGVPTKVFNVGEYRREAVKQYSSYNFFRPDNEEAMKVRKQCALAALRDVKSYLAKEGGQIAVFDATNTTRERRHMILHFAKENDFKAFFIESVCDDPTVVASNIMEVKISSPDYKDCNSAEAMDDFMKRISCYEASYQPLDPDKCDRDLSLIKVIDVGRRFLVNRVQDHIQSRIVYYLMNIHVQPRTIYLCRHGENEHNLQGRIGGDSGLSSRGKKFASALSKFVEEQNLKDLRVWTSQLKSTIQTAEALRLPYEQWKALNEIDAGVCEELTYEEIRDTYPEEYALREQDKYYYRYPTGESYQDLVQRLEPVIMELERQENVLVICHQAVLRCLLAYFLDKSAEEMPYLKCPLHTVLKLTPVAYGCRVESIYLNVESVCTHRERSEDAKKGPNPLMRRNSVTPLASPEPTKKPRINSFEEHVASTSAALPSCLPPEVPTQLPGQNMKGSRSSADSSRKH
Chain of UniProt Q8NA72 (Q8NA72 whole entry, looked up): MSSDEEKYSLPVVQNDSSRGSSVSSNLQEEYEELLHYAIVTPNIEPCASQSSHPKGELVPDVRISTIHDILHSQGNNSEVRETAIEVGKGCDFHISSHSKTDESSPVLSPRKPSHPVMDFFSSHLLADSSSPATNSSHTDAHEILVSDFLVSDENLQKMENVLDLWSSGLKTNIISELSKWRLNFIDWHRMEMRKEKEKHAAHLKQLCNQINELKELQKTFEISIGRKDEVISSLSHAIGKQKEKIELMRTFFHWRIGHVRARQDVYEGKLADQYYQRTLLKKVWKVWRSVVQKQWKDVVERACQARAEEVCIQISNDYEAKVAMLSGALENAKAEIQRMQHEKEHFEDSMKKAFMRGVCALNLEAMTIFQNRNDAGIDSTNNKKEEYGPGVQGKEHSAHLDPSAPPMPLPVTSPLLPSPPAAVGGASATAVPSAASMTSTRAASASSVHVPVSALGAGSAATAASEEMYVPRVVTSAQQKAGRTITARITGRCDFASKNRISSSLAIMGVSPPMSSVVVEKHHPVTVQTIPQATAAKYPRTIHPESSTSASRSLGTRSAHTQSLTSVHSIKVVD
Chain of UniProt O43663 (O43663 whole entry, looked up): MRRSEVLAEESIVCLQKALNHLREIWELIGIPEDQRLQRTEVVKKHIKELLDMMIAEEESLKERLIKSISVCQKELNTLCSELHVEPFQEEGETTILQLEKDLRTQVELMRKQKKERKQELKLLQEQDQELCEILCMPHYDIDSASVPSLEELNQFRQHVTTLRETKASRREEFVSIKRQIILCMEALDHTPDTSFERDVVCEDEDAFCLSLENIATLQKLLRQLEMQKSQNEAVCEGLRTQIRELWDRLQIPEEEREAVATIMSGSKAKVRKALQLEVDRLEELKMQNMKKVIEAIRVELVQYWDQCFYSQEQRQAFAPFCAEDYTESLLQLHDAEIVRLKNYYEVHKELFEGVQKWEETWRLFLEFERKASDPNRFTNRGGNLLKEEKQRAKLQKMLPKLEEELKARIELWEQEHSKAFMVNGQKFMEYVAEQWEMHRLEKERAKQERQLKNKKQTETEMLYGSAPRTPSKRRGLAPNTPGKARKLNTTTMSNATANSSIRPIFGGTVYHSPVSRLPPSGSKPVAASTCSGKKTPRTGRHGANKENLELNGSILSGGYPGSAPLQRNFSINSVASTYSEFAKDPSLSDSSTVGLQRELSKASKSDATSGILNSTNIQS
Chain of UniProt Q9Y570 (Q9Y570 whole entry, looked up): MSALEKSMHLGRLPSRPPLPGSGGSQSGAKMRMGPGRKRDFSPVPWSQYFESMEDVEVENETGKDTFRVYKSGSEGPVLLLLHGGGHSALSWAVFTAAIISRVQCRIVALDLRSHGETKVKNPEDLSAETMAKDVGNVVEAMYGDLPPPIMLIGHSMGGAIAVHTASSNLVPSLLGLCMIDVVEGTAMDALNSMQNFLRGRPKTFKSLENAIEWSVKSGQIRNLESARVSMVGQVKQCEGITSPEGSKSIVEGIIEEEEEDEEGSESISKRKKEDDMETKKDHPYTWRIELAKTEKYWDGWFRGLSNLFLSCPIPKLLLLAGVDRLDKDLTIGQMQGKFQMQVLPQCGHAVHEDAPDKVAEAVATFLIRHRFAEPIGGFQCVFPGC
Chain of UniProt O00408 (O00408 whole entry, looked up): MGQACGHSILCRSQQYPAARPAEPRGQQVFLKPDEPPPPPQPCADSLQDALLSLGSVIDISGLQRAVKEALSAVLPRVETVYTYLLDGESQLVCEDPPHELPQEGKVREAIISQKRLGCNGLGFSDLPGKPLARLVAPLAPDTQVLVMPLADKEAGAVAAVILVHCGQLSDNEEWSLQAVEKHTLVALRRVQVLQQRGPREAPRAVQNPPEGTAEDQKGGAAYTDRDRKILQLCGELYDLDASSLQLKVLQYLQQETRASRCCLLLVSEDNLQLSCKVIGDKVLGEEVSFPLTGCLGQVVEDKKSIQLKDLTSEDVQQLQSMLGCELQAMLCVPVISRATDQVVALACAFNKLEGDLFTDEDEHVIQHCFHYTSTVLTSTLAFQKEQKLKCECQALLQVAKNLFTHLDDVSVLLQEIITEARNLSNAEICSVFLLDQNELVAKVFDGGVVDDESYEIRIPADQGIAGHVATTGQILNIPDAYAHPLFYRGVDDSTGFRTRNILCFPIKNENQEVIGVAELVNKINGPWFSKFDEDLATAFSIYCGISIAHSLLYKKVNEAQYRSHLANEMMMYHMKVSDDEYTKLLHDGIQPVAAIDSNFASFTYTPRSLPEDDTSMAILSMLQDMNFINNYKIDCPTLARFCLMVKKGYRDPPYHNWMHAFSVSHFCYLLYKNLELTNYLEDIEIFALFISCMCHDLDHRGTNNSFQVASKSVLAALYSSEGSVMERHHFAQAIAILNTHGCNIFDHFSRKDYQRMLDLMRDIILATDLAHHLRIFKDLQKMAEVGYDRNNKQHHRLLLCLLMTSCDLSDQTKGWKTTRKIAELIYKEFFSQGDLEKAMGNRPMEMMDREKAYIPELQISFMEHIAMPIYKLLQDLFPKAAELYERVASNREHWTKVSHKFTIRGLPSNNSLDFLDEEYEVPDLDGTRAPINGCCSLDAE

Target | log2 fold change (ibrutinib) | log2 fold change [1] | log2 fold change (ralimetinib) | log2 fold change [2] | log2 fold change [3] | log2 fold change [4] | log2 fold change [5] | log2 fold change [6] | log2 fold change [7] | log2 fold change [8] | log2 fold change (vemurafenib) | log2 fold change [9] | log2 fold change (barasertib) | log2 fold change [10] | log2 fold change (volasertib) | log2 fold change [11] | log2 fold change [12] | log2 fold change [13] | log2 fold change (saracatinib) | log2 fold change (sotrastaurin)
PDE2A (UniProt O00408) | -0.008 | -0.148 | -0.202 | -0.107 | -0.045 | -0.018 | 0.025 | -0.038 | 0.01 | -0.11 | 0.374 (active) | -0.015 | -0.015 | -0.215 | 0.041 | -0.173 | -0.135 | 0.023 | -0.042 | 0.039
PPME1 isoform 4 (UniProt Q9Y570) | 0.042 | 0.009 | 0.008 | 0.018 | -0.001 | -0.021 | -0.004 | -0.011 | -0.023 | 0.012 | 0.005 | 0.003 | -0.045 | -0.006 | 0.016 | 0.028 | -0.015 | 0.008 | -0.01 | -0.008
PLEKHA5 isoform 6 (UniProt Q9HAU0) | 0.075 | 0.003 | -0.004 | -0.001 | 0.069 | -0.013 | -0.033 | 0.028 | 0.022 | -0.036 | 0.003 | -0.003 | 0.043 | -0.005 | 0.003 | 0.026 | -0.117 | -0.088 | 0.027 | 0.02
PRC1 (UniProt O43663) | -0.007 | 0.009 | -0.016 | 0.01 | 0.01 | 0.039 | -0.006 | 0.025 | 0.021 | 0.059 | 0.048 | 0.03 | 0.063 | -0.057 | -0.028 | 0 | -0.004 | -0.094 | 0.025 | 0.005
PFKFB3 isoform 4 (UniProt Q16875) | -0.015 | 0.11 | 0.044 | -0.003 | 0 | 0.027 | 0.003 | 0.011 | -0.019 | 0.148 | -0.022 | 0.134 | 0.003 | -0.003 | 0.067 | 0.037 | 0.003 | -0.046 | -0.024 | 0.034
POC5 (UniProt Q8NA72) | 0.013 | -0.063 | 0.062 | -0.029 | 0.101 | 0.015 | 0.026 | -0.015 | 0 | -0.02 | -0.062 | -0.049 | 0.014 | 0.17 | 0 | -0.045 | 0.021 | -0.011 | -0.087 | -0.046
PIKFYVE (UniProt Q9Y2I7) | 0.019 | -0.012 | 0.011 | -0.012 | 0 | 0.042 | 0.003 | -0.044 | 0.016 | -0.004 | -0.022 | 0.042 | 0.26 | -0.036 | -0.047 | 0.04 | -0.056 | 0.038 | 0.054 | 0.038
PRKAB2 (UniProt O43741) | -0.041 | -0.018 | 0.093 | -0.129 | -0.025 | 0.086 | -0.066 | -0.082 | 0.035 | -0.008 | 0.022 | 0.104 | -0.081 | 0 | -0.05 | -0.094 | -0.85 (active) | 0.303 | 0.029 | 0.026
PTK2B (UniProt Q14289) | 0.014 | 0.073 | -0.04 | -0.072 | -0.005 | -0.039 | -0.001 | -0.049 | 0.013 | -0.022 | 0.001 | -0.03 | -0.013 | 0.118 | 0.022 | -0.044 | 0.001 | 0.107 | 0.019 | 0.033
PCBP2 (UniProt H3BRU6) | 0.046 | 0.016 | 0.031 | -0.018 | -0.036 | -0.055 | 0.001 | 0.141 | 0.039 | -0.031 | 0.13 | -0.031 | -0.115 | 0.085 | 0.036 | -0.082 | -0.041 | 0.047 | 0.1 | 0.179
POLR3E (UniProt Q9NVU0) | 0.02 | 0.018 | 0.043 | -0.006 | 0.029 | 0.025 | -0.021 | -0.004 | 0.003 | 0.007 | 0.011 | 0.02 | 0.003 | 0.018 | -0.004 | -0.012 | 0.035 | 0.012 | 0.017 | 0.048
PCBD2 (UniProt Q9H0N5) | 0.035 | 0.02 | 0.051 | -0.08 | 0.033 | 0.025 | 0.022 | 0.027 | -0.007 | -0.03 | 0.004 | -0.017 | 0.013 | 0.018 | 0.016 | 0.031 | -0.237 | 0.11 | -0.05 | 0.055
PRKDC (UniProt P78527) | 0.096 | 0.318 | 0.033 | 0.01 | -0.014 | -0.021 | 0.031 | -0.057 | 0.038 | -0.01 | 0.132 | 0.014 | -0.009 | -0.058 | -0.062 | 0.063 | -0.12 | 0.097 | -0.007 | 0.048
PTPN2 (UniProt P17706) | 0.016 | -0.014 | 0.014 | -0.001 | -0.029 | -0.035 | 0.045 | -0.005 | 0.017 | 0.007 | 0.027 | -0.017 | 0.051 | -0.028 | 0 | 0.005 | -0.084 | -0.031 | -0.052 | 0.011
PPIE (UniProt Q9UNP9) | -0.047 | -0.015 | -0.041 | -0.05 | -0.025 | -0.043 | 0.021 | 0.024 | 0.034 | -0.035 | 0.026 | -0.043 | -0.042 | 0.044 | 0.018 | -0.003 | -0.25 (active) | 0.143 | -0.01 | 0.067
POLB (UniProt P06746) | -0.011 | -0.003 | 0.068 | -0.042 | 0.083 | 0.017 | -0.006 | -0.027 | -0.034 | -0.003 | -0.013 | 0.003 | -0.029 | -0.013 | -0.025 | 0.032 | -0.015 | -0.07 | 0.033 | 0.048
